Giardia FBPA inh = qHTS Assay for Inhibitors of Fructose-1,6-bisphosphate Aldolase from Giardia Lamblia | A8B2U2 | purified Giardia FBPA | Potency, µM (series often up to 59.6 µM), most hits filed as inhibitors | 0.71% of 290,000 active | AID 2451, 2010; further: nearly all actives have a fitted effect of over 55% in size
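40 nM FBPA preincubated 10 min at RT with compound (up to 57.5 uM final), then substrate plus GAPDH/TPI/NAD/arsenate coupling and diaphorase/resazurin added. Fluorescence read after 20 min at RT, 525/598 nm.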
TbPYK inhibitor = qHTS of Trypanosoma Brucei Inhibitors; Potency, µM (highest dose often 76.8 µM), most hits filed as inhibitors; TbPYK enzyme, Kinase-Glo Plus ATP luminescence, 45 min; 0.12% of 410,000 active; further: nearly all actives have a fitted effect of over 50% in size
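Luminescent Kinase-Glo Plus end-point after 45 min room-temperature reaction of T. brucei pyruvate kinase started with 130 uM ADP (final). Buffer TEA 50 mM pH 7.2 with KCl, MgCl2, BSA, Tween-20; titration-based qHTS with fitted concentration-effect curves.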
CHX counter = Cycloheximide Counterscreen for Small Molecule Inhibitors of Shiga Toxin | cell reporter, cycloheximide protein synthesis inhibition counterscreen | max response, % | 12% of 300,000 active | AID 2314, 2010; in the data active means max response mostly above about 13%, no sharp cut-off; inactive means mostly below about 14%; further: read at 38.3 µM for the half of the compounds with a filed dose
Sm TGR block = qHTS Assay for the Inhibitors of Schistosoma Mansoni Peroxiredoxins; Schistosoma mansoni thioredoxin glutathione reductase (TGR), Q962Y6; purified TGR, DTNB reduction, TNB absorbance 405 nm; Potency, µM (titrated, usually from 114 µM), usual class: inhibitors; 3% of 360,000 active; further: nearly all actives have a fitted effect of over 60% in size
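First, TGR (20 nM dispensed) and NADPH were mixed with compound. Second, a 15 min room-temperature incubation followed. Third, further NADPH and then DTNB were added to start the reaction. Finally, TNB absorbance was monitored kinetically.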
LmPK inhibitor = qHTS Assay for Inhibitors of Leishmania Mexicana Pyruvate Kinase (LmPK) | Q27686 | purified LmPK, Kinase-Glo ATP luminescence, 1 h | Potency, µM (highest dose often 57.5 µM), most hits filed as inhibitors | 0.37% of 290,000 active | AID 1721, 2009
Target sequence (Q27686 whole entry, looked up): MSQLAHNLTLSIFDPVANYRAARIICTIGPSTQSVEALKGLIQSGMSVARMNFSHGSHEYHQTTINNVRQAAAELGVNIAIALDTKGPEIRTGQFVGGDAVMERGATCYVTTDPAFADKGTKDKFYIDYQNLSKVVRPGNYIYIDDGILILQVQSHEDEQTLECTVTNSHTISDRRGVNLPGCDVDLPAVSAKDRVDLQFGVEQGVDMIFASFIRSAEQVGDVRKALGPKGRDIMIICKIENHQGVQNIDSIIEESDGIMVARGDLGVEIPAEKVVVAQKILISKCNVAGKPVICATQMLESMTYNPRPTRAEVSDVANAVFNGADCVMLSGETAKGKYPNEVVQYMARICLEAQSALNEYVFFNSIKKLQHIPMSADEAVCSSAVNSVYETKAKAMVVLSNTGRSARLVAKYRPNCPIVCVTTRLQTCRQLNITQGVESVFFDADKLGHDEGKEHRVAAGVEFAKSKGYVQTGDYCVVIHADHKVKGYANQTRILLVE
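Purified LmPK (0.1 nM) converted ADP (0.1 mM) to ATP with PEP (0.5 mM) in imidazole buffer pH 7.2 with KCl and MgCl2, 1 h at room temperature. ATP was read by Kinase-Glo luminescence; data normalized to uninhibited and no-enzyme controls.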
Shiga inhibitor = A qHTS for Small Molecule Inhibitors of Shiga Toxin; AID 2315, 2010; inhibition, % at 38.7 µM; 9.2% of 290,000 active; Vero cells, Shiga toxin protein synthesis inhibition reporter; in the data active means inhibition mostly above about 28%, no sharp cut-off; inactive means mostly below about 43%
Of the large screens only hits and unclear results are named; the others gave an inactive call; ! = not confirmed by another sample. The entries come from a sample that favours hits as a whole. Unless noted, the call rests on the fitted dose curve; in most records, active means well fitted curve in the direction sought with a large enough effect; inconclusive means small, poorly fitted or top-dose-only effect, or another doubt; inactive means no such curve, though single readings can be large; an effect the other way counts as inactive or inconclusive.

Brc1ccc(-n2cnc(-c3ccccc3)c2)cc1	CHX counter 51, Shiga inhibitor 60
CCOCCCNC(=O)NC(CCC(C)C)c1c(-n2cccc2)sc2c1CCN(C)C2 (stereo not drawn)	none (no result: Giardia FBPA inh, CHX counter, LmPK inhibitor, Shiga inhibitor)
C/C(=N\NC(=O)c1ccc(N(C)C)cc1)c1ccc(C)c(C)c1	none
O=[N+]([O-])c1ccc(S(=O)(=O)CC(CN2CCCCC2)N2CCCCC2)cc1 (stereo not drawn)	Sm TGR block 7.94µM
COc1ccc(C(=O)N/C(=C/c2ccco2)C(=O)NCc2ccco2)cc1	Sm TGR block inconclusive
O=C(NCCN1CCOCC1)c1cc([N+](=O)[O-])ccc1Cl	none (no result: Shiga inhibitor)
Cc1ccnc(NC(=O)c2ccc(Cl)cc2Cl)n1	none (no result: TbPYK inhibitor)
Cc1ccccc1CS(=O)(=O)c1ncc(Cl)c(C(=O)Nc2ccc(F)cc2)n1	CHX counter 29, Sm TGR block 3.5µM (no result: Giardia FBPA inh)
COc1ccccc1NC(=O)c1ccc2ccccc2c1	CHX counter 53.5, Shiga inhibitor 67.8 (no result: Giardia FBPA inh, TbPYK inhibitor, Sm TGR block, LmPK inhibitor)
Cc1nc2ccc(NC(=S)NC3CC3)cc2nc1C	Giardia FBPA inh inconclusive, CHX counter 19
COc1ccc(N=NC2=C(O)CC(C)(C)CC2=O)cc1	CHX counter 47, Shiga inhibitor 124
C#CCCCO/N=C1/C[C@@H](O)[C@@H](O)[C@@H]2[C@@H]3C(=O)N(C(C)(C)C)C(=O)[C@H]3CC[C@H]12	none (no result: TbPYK inhibitor, CHX counter, Sm TGR block, LmPK inhibitor, Shiga inhibitor)
Cc1ccc(N2C(=O)[C@@H]3CSC(c4ccc(Cl)cc4)N3C2=O)cc1 (stereo partly drawn)	none (no result: Giardia FBPA inh, CHX counter, LmPK inhibitor, Shiga inhibitor)
CN(C)c1ccc(Nc2ccc([N+](=O)[O-])cn2)cc1	CHX counter 34, Shiga inhibitor 132
CC1CCc2c(sc(NC(=S)NC(=O)c3ccccc3)c2C#N)C1 (stereo not drawn)	CHX counter 21.3, Sm TGR block inconclusive, Shiga inhibitor 65.4
O=C(CN(c1ccccc1)S(=O)(=O)c1ccccc1)N/N=C/c1ccco1	none
CCOC(=O)C1=C(C)OC(=CC=Cc2ccccc2)C1=O	none (no result: Giardia FBPA inh, CHX counter, Sm TGR block, LmPK inhibitor, Shiga inhibitor)
CN(C(=O)CSc1nc2[nH]ncc2c(=O)[nH]1)c1ccccc1	none (no result: Giardia FBPA inh, CHX counter, LmPK inhibitor, Shiga inhibitor)
COCCCn1c(=S)[nH]c2sc3c(c2c1=O)CCCS3	CHX counter 39.9, LmPK inhibitor inconclusive, Shiga inhibitor 90.8
CCN(CC)C(=O)c1sc(NC(=O)c2ccc3c(c2)OCO3)c(C(N)=O)c1C	CHX counter 42 (no result: Giardia FBPA inh)
Cc1ccc(-c2nn(-c3cccc(F)c3)cc2CN(Cc2nccn2C)C(C)C)o1	Sm TGR block 20µM
Cc1nc2ccc(NC(=S)NCCCO)cc2nc1C	Giardia FBPA inh inconclusive, Sm TGR block inconclusive
CN(C)c1ncc(/C=C2/C(=O)NC(=S)N(C3CCCCC3)C2=O)cn1	none (no result: TbPYK inhibitor, Sm TGR block)
CC(=O)Nc1ccc(Nc2ccc([N+](=O)[O-])cn2)cc1	none
COc1cc(/C=N/OCC(=O)Nc2cc(C)on2)ccc1OCc1ccccc1	CHX counter 18, Shiga inhibitor 104
O=C(CSc1nnc(SCc2cccc3ccccc23)s1)c1ccc2c(c1)OCO2	CHX counter 14
c1ccc(N2CCN(c3ccccc3)C2c2cccs2)cc1	CHX counter 30, Shiga inhibitor 94
Cc1cc(C(N)=O)c2ccccc2n1	none
CCCCOC(=O)c1ccc(NC(=O)c2ccoc2C)cc1	CHX counter 29, Shiga inhibitor 70
COc1ccc(NCc2nnc(-c3ccccc3)o2)cc1	CHX counter 20, Shiga inhibitor 28 (no result: Giardia FBPA inh)
COc1ccc(NC(=O)c2ccc(COCC(F)(F)C(F)F)cc2)cc1OC	none
O=C(NC1CCCC1)c1ccc(CS(=O)Cc2ccc(Cl)cc2)o1 (stereo not drawn)	Sm TGR block inconclusive (no result: Giardia FBPA inh)
CCOC(=O)C1=C(C)OC(N)=C(C#N)C1c1ccoc1 (stereo not drawn)	Sm TGR block 32µM
O=C(CCCc1ccccc1)Nc1nncs1	none
CCOC(=O)/C(=N/Nc1ccccc1)Sc1nnc(CCc2ccccc2)n1-c1ccccc1	none
O/N=C/c1cc(Br)ccc1OCc1cccc(F)c1	CHX counter 26
O=C1C2=C(C(=O)c3ccccc31)C1O[C@](CCCCN3C(=O)c4ccccc4C3=O)(Cc3c1ccc1ccccc31)O2	none (no result: TbPYK inhibitor)
Cn1c(=O)c2[nH]c(=S)n(Cc3ccccc3)c2n(C)c1=O	TbPYK inhibitor 15.8µM (no result: Giardia FBPA inh, CHX counter, Sm TGR block, LmPK inhibitor, Shiga inhibitor)
Cc1nn(C)c2ncc(C(=O)c3cc(F)ccc3O)cc12	none

High-throughput results: PubChem BioAssay, National Center for Advancing Translational Sciences (NCATS)
